Measurements: PubChem BioAssay (NCI)
About 79,000 compounds went through this panel and 15% of them were active in at least one assay; those are over-represented in the sample as a whole. Active and inactive are the calls of the source. Rule as the data show it: active = growth inhibition above about 70%; inactive = the rest.

Columns and labels:
[1] = NCI Yeast Anticancer Drug Screen. Data for the wt1 strain (AID 149);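 also: 0% = growth of vehicle-treated wt1 cultures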; details: S. cerevisiae wt1 strain (SPY 50644) growth inhibition, stronger effect = higher value
Outline: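 Each compound is tested on wt1 yeast and the loss of growth versus vehicle gives the inhibition value.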

[2] = NCI Yeast Anticancer Drug Screen. Data for the mgt1 strain (AID 153); details: S. cerevisiae mgt1 mutant growth inhibition, stronger effect = higher value
Outline: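 Genetically defined yeast (mgt1) treated with compound; inhibition of growth expressed against vehicle-treated controls.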

[3] = NCI Yeast Anticancer Drug Screen. Data for the rad50 strain (AID 155);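 also: 0% = growth of vehicle-only cultures of the same strain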; details: S. cerevisiae rad50 strain growth inhibition, stronger effect = higher value
Outline: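 Vehicle-treated cultures provide the reference for the growth inhibition reported for compound-exposed, repair-deficient yeast.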

[4] = NCI Yeast Anticancer Drug Screen. Data for the mec2-1 strain (AID 157); details: S. cerevisiae mec2-1 strain, stronger effect = higher value
Outline: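 Readout is yeast growth inhibition, normalised to vehicle-treated controls, in the mec2-1 strain exposed to compound.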

[5] = NCI Yeast Anticancer Drug Screen. Data for the rad14 strain (AID 159);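 also: 0% = growth of vehicle-treated control cultures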; details: S. cerevisiae rad14 strain growth inhibition, stronger effect = higher value
Outline: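 Inhibition of growth is reported for a repair-deficient yeast mutant following compound treatment, calculated relative to cultures that received vehicle.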

[6] = NCI Yeast Anticancer Drug Screen. Data for the sgs1 mgt1 strain (AID 161);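 also: 0% = growth of cultures given vehicle only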; details: S. cerevisiae sgs1 mgt1 strain, stronger effect = higher value
Outline: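 Growth of a repair-deficient yeast mutant was monitored after compound treatment and expressed as inhibition relative to vehicle-treated cultures.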

[7] = NCI Yeast Anticancer Drug Screen. Data for the CLN2oe strain (AID 163);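 also: 0% = growth of vehicle-only control cultures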; details: S. cerevisiae CLN2oe strain, stronger effect = higher value
Outline: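 Values reflect how much compound exposure reduced yeast growth, referenced to vehicle-exposed cells. Assay organism is a strain with a defined genetic change affecting cell-cycle control.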

[8] = NCI Yeast Anticancer Drug Screen. Data for the bub3 strain (AID 167); details: S. cerevisiae bub3 mutant strain, stronger effect = higher value
Outline: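 Mutant yeast screening strain plus compound; vehicle-treated cultures serve as the 0% inhibition reference.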

[9] = NCI Yeast Anticancer Drug Screen. Data for the wt2 strain (AID 169); details: S. cerevisiae wt2 strain growth inhibition, stronger effect = higher value
Outline: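 Values express reduction in yeast growth under compound treatment, referenced to vehicle-treated cells.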

[10] = NCI Yeast Anticancer Drug Screen. Data for the mlh1 strain (AID 171);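 also: 0% = growth of vehicle-treated control cultures of the same strain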; details: S. cerevisiae mlh1 strain growth inhibition, stronger effect = higher value
Outline: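 Steps: expose the defined-mutant yeast strain to compound; expose a parallel culture to vehicle; measure growth; express compound effect as inhibition relative to the vehicle culture.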

[11] = NCI Yeast Anticancer Drug Screen. Data for the sgs1 strain (AID 173);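 also: 0% = growth of vehicle-only control cultures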; details: S. cerevisiae sgs1 mutant, stronger effect = higher value
Outline: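 Treat defined-mutant yeast with compound; measure growth; calculate inhibition relative to vehicle-treated cells.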

[12] = NCI Yeast Anticancer Drug Screen. Data for the mlh1 rad18 strain (AID 175); details: S. cerevisiae mlh1 rad18 strain growth inhibition, stronger effect = higher value
Outline: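 Test agents were incubated with a yeast strain of defined genotype (DNA damage repair defect). Inhibition of growth was derived by comparison with vehicle-exposed cultures.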

[13] = NCI Yeast Anticancer Drug Screen. Data for the rad18 strain (AID 177); details: S. cerevisiae rad18 mutant growth inhibition, stronger effect = higher value
Outline: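 A genetically defined yeast mutant impaired in DNA damage repair was treated with test compounds, then its growth was measured against cultures receiving vehicle alone.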

[14] = NCI Yeast Anticancer Drug Screen. Data for the rad50EPP+ strain (AID 151);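 also: 0% = growth of vehicle-treated control cultures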; details: S. cerevisiae rad50 mutant strain, stronger effect = higher value
Outline: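 Exposing the rad50EPP+ strain to each compound, growth was compared with vehicle-only cultures to give inhibition.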

[15] = NCI Yeast Anticancer Drug Screen. Data for the cln2 rad14 strain (AID 165);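 also: 0% = growth equal to vehicle treated cultures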; details: S. cerevisiae cln2 rad14 strain, stronger effect = higher value
Outline: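 Relative to vehicle controls, growth inhibition of compound-treated cln2 rad14 yeast was recorded.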

[16] = at 5.0 µM (retest, dose inferred, filed as 0.5)
[17] = at 50.0 µM (retest, dose inferred, filed as 5.0)

Measured: growth inhibition

COC1=C(N=[N+]=[N-])C(=O)c2ncccc2C1=O
inactive: [1]; at 1.2 µM 3% | [1]; at 3.7 µM 6% | [1]; at 11.0 µM 10% | [1]; at 33.0 µM 52% | [2]; at 1.2 µM 10% | [2]; at 3.7 µM 7% | [2]; at 11.0 µM 31% | [3]; at 1.2 µM 56% | [4]; at 1.2 µM 6% | [4]; at 3.7 µM 38% | [4]; [16] 38% | [4]; at 11.0 µM 68% | [5]; at 1.2 µM -2% | [5]; at 3.7 µM 10% | [5]; at 11.0 µM 44% | [6]; [16] 42% | [7]; at 1.2 µM -5% | [7]; at 3.7 µM 13% | [7]; at 11.0 µM 26% | [7]; at 33.0 µM 69% | [8]; at 1.2 µM 7% | [8]; at 3.7 µM 18% | [8]; [16] -4% | [8]; at 11.0 µM 18% | [9]; at 1.2 µM -55% | [9]; at 3.7 µM -12% | [9]; at 11.0 µM 49% | [10]; at 1.2 µM 10% | [10]; at 3.7 µM 6% | [10]; at 11.0 µM 21% | [11]; at 1.2 µM 8% | [11]; at 3.7 µM 30% | [11]; at 11.0 µM 56% | [12]; [16] 69% | [13]; at 1.2 µM 60%
active: [1]; at 100.0 µM 92% | [2]; at 33.0 µM 81% | [2]; at 100.0 µM 94% | [3]; at 3.7 µM 84% | [3]; [16] 86% | [3]; at 11.0 µM 93% | [3]; at 33.0 µM 94% | [3]; [17] 95% | [3]; at 50.0 µM 82.2% | [3]; at 100.0 µM 95% | [4]; at 33.0 µM 93% | [4]; [17] 94% | [4]; at 50.0 µM 85.5% | [4]; at 100.0 µM 96% | [5]; at 33.0 µM 91% | [5]; at 100.0 µM 96% | [6]; [17] 93% | [6]; at 50.0 µM 82.3% | [7]; at 100.0 µM 95% | [8]; at 33.0 µM 72% | [8]; [17] 88% | [8]; at 50.0 µM 78% | [8]; at 100.0 µM 94% | [9]; at 33.0 µM 92% | [9]; at 100.0 µM 95% | [10]; at 33.0 µM 80% | [10]; at 100.0 µM 94% | [11]; at 33.0 µM 84% | [11]; at 100.0 µM 94% | [12]; [17] 95% | [13]; at 3.7 µM 89% | [13]; at 11.0 µM 94% | [13]; at 33.0 µM 96% | [13]; at 100.0 µM 96%

CCCCCCCCCCCCCCCCOCC(Cl)COP(=O)(O)OP(=O)(O)OCC1OC(n2cnc3c(N)ncnc32)C(O)C1O (configuration not stated)
active: [14]; at 100.0 µM 97% | [2]; at 100.0 µM 85% | [3]; at 11.0 µM 75% | [3]; at 33.0 µM 86% | [3]; [17] 93% | [3]; at 100.0 µM 86% | [4]; [17] 73% | [6]; [16] 74% | [6]; [17] 96% | [6]; at 50.0 µM 88.4% | [15]; [17] 79% | [8]; [17] 73% | [10]; at 100.0 µM 78% | [11]; at 11.0 µM 93% | [11]; at 33.0 µM 95% | [11]; at 100.0 µM 92% | [12]; [17] 92%
inactive: [14]; at 1.2 µM 20% | [14]; at 3.7 µM 24% | [14]; at 11.0 µM 43% | [14]; at 33.0 µM 67% | [2]; at 1.2 µM 15% | [2]; at 3.7 µM 14% | [2]; at 11.0 µM 55% | [2]; at 33.0 µM 68% | [3]; at 1.2 µM 14% | [3]; at 3.7 µM 28% | [3]; [16] 49% | [3]; at 50.0 µM 54.4% | [4]; at 1.2 µM 14% | [4]; at 3.7 µM 6% | [4]; [16] 36% | [4]; at 11.0 µM 19% | [4]; at 33.0 µM 11% | [4]; at 50.0 µM 33.4% | [4]; at 100.0 µM 47% | [5]; at 1.2 µM 10% | [5]; at 3.7 µM 6% | [5]; at 11.0 µM 29% | [5]; at 33.0 µM 35% | [5]; at 100.0 µM 46% | [7]; at 1.2 µM 2% | [7]; at 3.7 µM 2% | [7]; at 11.0 µM -4% | [7]; at 33.0 µM 24% | [7]; at 100.0 µM 31% | [15]; [16] 24% | [15]; at 50.0 µM -30.4% | [8]; at 1.2 µM -12% | [8]; at 3.7 µM -25% | [8]; [16] 10% | [8]; at 11.0 µM -8% | [8]; at 33.0 µM 9% | [8]; at 50.0 µM 28.2% | [8]; at 100.0 µM 39% | [9]; at 1.2 µM -2% | [9]; at 3.7 µM -3% | [9]; at 11.0 µM 11% | [9]; at 33.0 µM 19% | [9]; at 100.0 µM 57% | [10]; at 1.2 µM 10% | [10]; at 3.7 µM -1% | [10]; at 11.0 µM 53% | [10]; at 33.0 µM 63% | [11]; at 1.2 µM 40% | [11]; at 3.7 µM 64% | [12]; [16] 36% | [12]; at 50.0 µM 48% | [13]; at 1.2 µM -4% | [13]; at 3.7 µM 0% | [13]; at 11.0 µM 22% | [13]; at 33.0 µM 39% | [13]; at 100.0 µM 59%
